The source made the active and inactive calls. Entries that show only a call come without a potency. The call rests on the fitted dose curve; in most records, active means well fitted activation curve with a large enough effect; inconclusive means small, poorly fitted or top-dose-only effect; inactive means no such curve, though single readings can be large or run the other way.
Assay: Confirmatory qHTS for Identification of Small Molecule Activators of Huntingtin-Antisense Promoter Activity
Settings: HEK293 HTT-AS promoter firefly luciferase reporter, 24 h; series mostly up to 57.5 µM
Outline: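 2,500 luciferase reporter HEK293 cells/well; 24 h culture; cpds up to 57.5 uM final, PTC124 50 uM ctrl; 24 h, 37C; Dual-Glo FLuc reagent, 10 min RT; lum. Norm.: vehicle 0%, zero RLU -100%.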
Potency means the concentration at half of the fitted maximal effect.

Row | Structure (SMILES) | Potency
1 | Cc1noc2ncnc(NCc3cccc(Cl)c3)c12 | inactive
2 | CCC1=C(c2ccc(C)cc2)S(=O)(=O)N=C1N1CCC(C(=O)NCCc2ccc(Cl)cc2)CC1 | inactive
3 | CC(=O)N1CCCc2cc(S(=O)(=O)N3CCN(c4ccc(F)cc4)CC3)ccc21 | inactive
4 | COc1ccccc1C(=O)NCCSc1c(C)[nH]c2ccccc12 | inactive
5 | Cc1cccc(N2CCN(C(=O)c3ccc(NC(=O)c4nsc5ccccc45)cc3)CC2C)c1 (centres undefined) | 0.338 µM (active)
6 | O=C(NCCC1=CCCCC1)c1ccc2c(c1)N(Cc1cccc(Cl)c1)C(=O)c1ccccc1S2(=O)=O | inactive
7 | Cc1ccc(C)c(OCCCC(C)(C)C(=O)O)c1 | inactive
8 | CC(C)c1ccc(CNC(=O)c2ccc(N3CCCC3)c(NC(=O)NCc3ccc(F)cc3)c2)cc1 | inactive
9 | COc1ccc(-n2nc3c(N4CCCC(C(=O)NCCc5ccc(C)cc5)C4)nnc(C)c3c2C)cc1 (centres undefined) | inactive
10 | COc1cc(NC(=O)Cn2nc(C(F)(F)F)c3c2CCC3)cc(OC)c1OC | inactive
11 | Cc1ccccc1-c1nc(CS(=O)CC(=O)N2CCN(c3cc(Cl)ccc3C)CC2)c(C)o1 (centres undefined) | inactive
12 | Cc1cccc2sc(N3CCN(C(=O)CS(=O)(=O)c4ccc(F)cc4)CC3)nc12 | inactive
13 | Cc1ccc(N(C)C(=O)Cn2cnc3onc(-c4ccc(F)cc4)c3c2=O)cc1C | inactive
14 | Cc1oc(-c2ccc(C(=O)Nc3cccc(C(F)(F)F)c3)cc2)nc1CSc1ccccc1 | inactive
15 | Cc1c(Cl)ccc2sc(N3CCN(C(=O)CCS(=O)(=O)c4ccc(F)cc4)CC3)nc12 | inactive
16 | CCc1ccccc1-n1c(SCC(=O)Nc2ccc(C)cc2)nc2n[nH]c(C)c2c1=N | inactive
17 | Cc1cccc(N2CCN(S(=O)(=O)c3ccc4c(c3)CCCN4C(=O)C3CCC3)CC2)c1C | inactive
18 | CCCN(c1ccccc1CC)S(=O)(=O)c1ccc2c(c1)CC(C)N2C(=O)C1CC1 (centres undefined) | inactive
19 | O=C(Nc1ccc(S(=O)(=O)N(Cc2ccccc2)c2ccccc2)cc1)c1ccc(F)cc1 | inactive
20 | Cc1cc(NC(=O)NCc2ccc3c(c2)CCN3C(=O)c2ccccc2)ccc1Br | inactive

Row | Structure (SMILES) | Potency
21 | CCC(=O)N1CCCc2cc(S(=O)(=O)N3CCC(C(=O)Nc4ccccc4CC)CC3)ccc21 | inactive
22 | COc1cc(NC(=O)c2cnc3c(-c4ccc(F)cc4)c(C)nn3c2C)cc(OC)c1 | inactive
23 | Cc1ccc(NCc2cccn2-c2nnc(N3CCC(C(=O)NCCC(C)C)CC3)s2)cc1 | inactive
24 | CCOc1ccc(C(=O)Nc2ccc3c(c2)CCCN3S(=O)(=O)c2ccc(C)cc2)cc1 | inactive
25 | COc1ccc(CNS(=O)(=O)c2ccc(N3CCCCS3(=O)=O)cc2)cc1 | inactive
26 | CCc1cccc(NS(=O)(=O)c2ccc3c(c2)CC(C)N3C(=O)C2CC2)c1 (centres undefined) | inactive
27 | COc1cc(NC(=O)c2cc3c(s2)-c2ccccc2OC3)cc(OC)c1OC | inactive
28 | O=C1CCCc2cc(S(=O)(=O)NCC3CCC(C(=O)Nc4ccccc4F)CC3)ccc2N1 (centres undefined) | inactive
29 | COc1ccc(CCNC(=O)c2ccc3c(c2)CCN3S(=O)(=O)c2ccc(Cl)cc2)cc1 | inactive
30 | O=C(Cc1ccccc1)Nc1cccc(-c2cn3cccnc3n2)c1 | 10.7 µM (active)
31 | Cc1ccc(N2CCN(C(=O)c3nn(C)c4c3CS(=O)(=O)c3ccccc3-4)CC2)c(C)c1 | inactive
32 | CCOc1ccccc1C(=O)Nc1ccc2nc3c(c(Nc4ccc(OC)c(OC)c4)c2c1)CCCC3 | inactive
33 | COc1ccccc1CNC(=O)c1oc2ccc(S(=O)(=O)N3CCCCC3)cc2c1C | inactive
34 | Cc1c(NS(C)(=O)=O)cccc1-c1nc2ccccc2s1 | inactive
35 | COc1cccc(NS(=O)(=O)c2ccc3[nH]cc(C(=O)NCCc4ccc(C)cc4)c(=O)c3c2)c1 | inactive
36 | Cc1ccc(Nc2ccc(N3CCN(C(=O)c4ccc([N+](=O)[O-])cc4Cl)CC3)nn2)cc1 | inactive
37 | CCCOc1ccc(C2c3c(-c4ccccc4O)n[nH]c3C(=O)N2CCCOCC)cc1OCC (centres undefined) | inactive
38 | Cc1nc(C)c(-c2ccc(SCC(=O)Nc3ccc(F)c(F)c3)nn2)s1 | inactive
39 | COc1ccc(CCNC(=O)Cn2nc(C)c3c(C)n(-c4ccc(C)cc4)nc3c2=O)c(OC)c1 | inactive

Source: PubChem BioAssay AID1508622 (National Center for Advancing Translational Sciences (NCATS), 2021)
